The text below walks through data of PubChem BioAssay (NCATS).

Records with an inconclusive call do not appear. Calls of active or inactive are those of the source. Calls follow the shape of the dose curve; as a rule, active = well fitted inhibition curve with a large enough effect; inconclusive = small, poorly fitted or top-dose-only effect; inactive = flat fitted curve, though single readings scatter.
% is scaled to controls: 0 for no effect and ±100 for the full control effect; potency is read from the fitted curve at half-maximal effect.

The nature of the test: P-glycoprotein substrates identified in KB-8-5-11 adenocarcinoma cell line, qHTS therapeutic library screen (AID 1346987). Also: nearly all actives have a fitted effect of over 65% in size. The conditions noted are these: KB-8-5-11 (P-gp overexpressing) viability, CellTiter-Glo, 72 h; series mostly up to 44.5 µM; activity change, negative = cytotoxicity: at the top concentration. In outline:
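Luminescence from CellTiter-Glo, read 5 min after addition, quantified survival of KB-8-5-11 (P-gp-overexpressing) cells exposed to compounds for 72 h. AC50 was derived from concentration-response curves.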
Regarding `Cc1cc(Nc2cc(N3CCN(C)CC3)nc(/C=C/c3ccccc3)n2)n[nH]1`, the Potency is 7310 nM (active).

For `CCCN1CCN(c2ccc(C(=O)NC3(C(=O)NCC#N)CCCCC3)cc2)CC1`, the “activity change, negative = cytotoxicity” value was -8.46% (inactive).

Take `CCOCCn1nc(CC)c2nc(N3CCC(C(=O)O)CC3)nc(Nc3cc(C)ccn3)c21`: the “activity change, negative = cytotoxicity” value was -25% (inactive). As to `CC12CCC(C(OC3OC(COC4OCC(O)(CO)C4O)C(O)C(O)C3O)C1)C(C)(C)O2` (centres undefined), the “outcome” value was “inactive [at 17.3 µM]”.

`C=CC1(C)C=C2C(=O)OC(=O)C3=C(CCCC3(C)C)C2(O)CC1` (centres undefined): the result was inactive. For the compound `C=C(C)[C@@H]1CC[C@]2(C)CC[C@]3(C)[C@H](CC[C@@H]4[C@@]5(C)CC[C@@H](O)C(C)(C)[C@@H]5CC[C@]43C)[C@@H]12`, the “activity change, negative = cytotoxicity” value was -4.26% [at 17.3 µM] (inactive). Regarding `CC1CCC2(OC1)OC1CC3C4CCC5C[C@@H](O[C@@H]6O[C@H](CO[C@@H]7OC[C@@H](O)[C@H](O)[C@H]7O)[C@H](O)[C@H](O)[C@H]6O)CC[C@]5(C)C4CC[C@]3(C)C1C2C` (some centres undefined), the “outcome” value is “inactive [at 17.3 µM]”.

Take `CC1OC(OC2CCC3(C)C(CCC4(C)C3CC=C3C5CC(C)(C)CCC5(C(=O)OC5OC(CO)C(O)C(O)C5O)CCC34C(=O)O)C2(C)C)C(O)C(O)C1O` (centres undefined): the “outcome” value is “inactive [at 17.3 µM]”.

In the case of `CC(C)=CCC/C(C)=C/Cc1ccc(O)c(C2OC(=O)c3cc(C(=O)O)cc(O)c32)c1O` (centres undefined), the “activity change, negative = cytotoxicity” value is -1.65% [at 17.3 µM] (inactive).

As for `CN(C)C/C=C/C(=O)Nc1cccc(C(=O)Nc2ccc(Nc3nccc(-c4cccnc4)n3)cc2)c1`, the compound was called inactive.

Consider `Cc1cc(C)nc(NS(=O)(=O)c2ccc(NC(=S)NC(=O)COc3ccc(Br)cc3Cl)cc2)n1`, for which the outcome was inactive. Turning to `C=C1C(O)C(O)C2(CC3C(C)=CCC4C(C)(CO)CCCC34C)OC2C1O` (centres undefined), the “activity change, negative = cytotoxicity” value is -3.22% (inactive). Turning to `O=C(O)c1ccccc1NC(=O)N1CCC(c2ccccc2C(F)(F)F)CC1`, the “activity change, negative = cytotoxicity” value was -11.2% (inactive). With `C[C@@H]1COCCN1c1cc(C2(S(C)(=O)=O)CC2)nc(-c2cccc3[nH]ccc23)n1`, the Potency is 1460 nM (active). For `CC1COC2(OC3CC4C5CC(O[C@@H]6O[C@H](C)[C@@H](O[C@@H]7O[C@@H](C)[C@H](O)[C@@H](O)[C@H]7O)[C@H](O)[C@H]6O)C6CC(O)CCC6(C)C5CCC4(C)C3C2C)C(O)C1` (some centres undefined), the “activity change, negative = cytotoxicity” value was -1.08% [at 17.3 µM] (inactive). On to `CC(O)/C=C/C1C(C)C(O[C@@H]2O[C@H](CO)[C@@H](O)[C@H](O)[C@H]2O)C(O)CC1(C)C` (some centres undefined), for which the “activity change, negative = cytotoxicity” value was -1.17% (inactive). The same measure, in the same setting: the value for `COc1ccc(CNC(=O)c2sc3nc(C)cc(C)c3c2N)cc1` was -21.7% (inactive). Take `CC(C)(C)NCCCNC(=O)c1cccc(Br)c1`: the “activity change, negative = cytotoxicity” value is 3.58% (inactive). Still for that read-out and setting: the value for `CC1(C)CC[C@]2(C(=O)O[C@@H]3O[C@H](CO)[C@@H](O)[C@H](O)[C@H]3O)CC[C@]3(C)C(=CCC4[C@@]5(C)C[C@@H](O)[C@H](O)[C@](C)(C(=O)O)C5CC[C@]43C)C2C1O` (some centres undefined) was -2.37% [at 17.3 µM] (inactive).

Consider `Nc1nc2c(ncn2[C@@H]2O[C@H](CO)[C@@H](O)[C@H]2O)c(=O)[nH]1`, for which the outcome was inactive. On the same count and under the same terms, the value for `C=C[C@H]1C(O[C@@H]2O[C@H](CO)[C@@H](O)[C@H](O)[C@H]2O)OC=C2C(=O)N3CCc4c([nH]c5ccccc45)[C@H]3C[C@H]21` (some centres undefined) was “inactive [at 17.3 µM]”. Turning to `CC(C)NCC(C(=O)N1CCN(c2ncnc3c2C(C)CC3O)CC1)c1ccc(Cl)cc1` (centres undefined), the “activity change, negative = cytotoxicity” value is 2.82% (inactive). On the same count and under the same terms, the value for `CO[C@H]1C[C@@H]2CC[C@@H](C)[C@@](O)(O2)C(=O)C(=O)N2CCCC[C@H]2C(=O)O[C@H]([C@H](C)C[C@@H]2CC[C@@H](OP(C)(C)=O)[C@H](OC)C2)CC(=O)[C@H](C)/C=C(\C)[C@@H](O)[C@@H](OC)C(=O)[C@H](C)C[C@H](C)/C=C/C=C/C=C/1C` was -25.4% [at 17.3 µM] (inactive). As for `CC(=O)NC[C@H]1CN(c2ccc(N3CCN(C(=O)CO)CC3)c(F)c2)C(=O)O1`, the “activity change, negative = cytotoxicity” value is -12.9% (inactive). For the compound `C[C@@H]1CCC2C(C)(C)[C@H](O)CC[C@]2(C)[C@@]12Cc1c(O)cc3c(c1O2)CNC3=O` (some centres undefined), the “activity change, negative = cytotoxicity” value is 9.38% (inactive). Same read-out and setting: the value for `Cc1cc2c(c(=O)[nH]1)OC(C(O)CC(C)C)O2` (centres undefined) was -3.87% (inactive). `CC(C)(C)Nc1nc(Nc2ccc(C(N)=O)cc2)cc(N)c1C#N`: the Potency is 2060 nM (active). The same measure, in the same setting: the value for `O=C(/C=C\n1cnc(-c2cc(C(F)(F)F)cc(C(F)(F)F)c2)n1)N1CC(F)(F)C1` was 461 nM (active); that for `Cc1cc(Nc2ncc3cc(-c4c(Cl)cccc4Cl)c(=O)n(C)c3n2)ccc1F` was 1300 nM (active); that for `CC(C)(C#N)c1ccc(N2C(=O)OCc3cnc4ccc(-c5cnc6ccccc6c5)cc4c32)cc1` was 3660 nM (active). As to `COC1CC(OC2CCC3(C)C(=CCC4C3C(OC(C)=O)C(OC(=O)/C=C/c3ccccc3)C3(C)C(C(C)O)CCC43O)C2)OC(C)C1OC1CC(OC)C(OC2OC(C)C(OC3OC(CO)C(O)C(O)C3O)C(OC)C2O)C(C)O1` (centres undefined), the outcome is “inactive [at 9.29 µM]”. As to `CC1(C)CCC2(C(=O)OC3OC(CO)C(O)C(O)C3O)CCC3(C)C(=CCC4C5(C)CCC(OC6OC(C(=O)O)C(OC7OC(CO)C(O)C(O)C7O)C(OC7OC(CO)C(O)C(O)C7O)C6O)C(C)(C)C5CCC43C)C2C1` (centres undefined), the activity change, negative = cytotoxicity is 4.92% [at 9.29 µM] (inactive). Turning to `C=C1C[C@]23C[C@H]1CC[C@H]2[C@@]12CC[C@H](O)[C@@](C)(C(=O)O1)[C@H]2[C@@H]3C(=O)O`, the “activity change, negative = cytotoxicity” value was 5% (inactive). The same measure, in the same setting: the value for `CC1(C)CC2C(C1)C(C)(O)C13CC1(COC3=O)C2O` (centres undefined) was -11.5% (inactive). As to `C[C@@H]1O[C@@H](O[C@H]2[C@@H]3C=CO[C@@H](O[C@@H]4O[C@H](CO)[C@@H](O)[C@H](O)[C@H]4O)[C@@H]3[C@@]3(CO)O[C@@H]23)[C@H](OC(=O)/C=C/c2ccc(O)c(O)c2)[C@H](O)[C@H]1O`, the “outcome” value was “inactive [at 17.3 µM]”. Regarding `C=CC(=O)Nc1cc(Nc2nccc(-c3c[nH]c4ccccc34)n2)c(OC)cc1N(C)CCN(C)C`, the Potency was 6510 nM (active).

Regarding `C=CC(C)(O)C(O)CC1C(C)(O)C(O)C(O)C2C(C)(C)CCCC21C` (centres undefined), the “activity change, negative = cytotoxicity” value was 3.66% (inactive). The same measure, in the same setting: the value for `CCNC(=O)C1OC(n2cnc3c(N)nc(NCCc4ccc(CCC(=O)O)cc4)nc32)C(O)C1O` (centres undefined) was -5.42% (inactive). As to `C=C1C(=O)O[C@@H]2/C=C(\C)C(=O)/C=C/[C@](C)(O)C[C@@H](OC(=O)C(C)C)[C@@H]12`, the Potency is 4530 nM (active).
